esBAF inh – Bmi1 luciferase reporter increase in mESCs, primary screen, esBAF inhibitor project, mouse ES cells, Bmi1 luciferase knock-in, single point; 24 h; 100% = twice the neutral-well signal; reporter increase, % at 12.5 µM; 350,000 tested, 2% active; AID 602393, 2012; in the data active = activation above about 40%; inconclusive = no clear call, values can overlap the other calls;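 also: 0% = median of the plate's neutral control wells and 100% = double that signal; a rise in the Bmi1 reporter signal indicates esBAF inhibition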
C2C12 statin – suppressors of statin myotoxicity in C2C12 myotubes, primary screen, cell-based, single point, plate reader. C2C12 myotubes + simvastatin, ATP luminescence, 48 h; scaled: DMSO 0, geranylgeraniol control 100. rescue of ATP level, % at 7.49 µM. 330,000 tested, 0.78% active;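 active = mean ATP rescue above about 67%, or every replicate alone reaching that limit, limit read from the data, passing the limit was not always enough; inconclusive = no clear call, values can overlap the other calls; inactive = mean under the limit and some replicate under it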;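 also: myotubes were challenged with 10 µM simvastatin during compound exposure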
Wnt bcat act – Wnt/beta-catenin pathway activators, primary screen, cell-based, plate reader, single point; Wnt/beta-catenin reporter cell assay, activator; activation, % at 9.35 µM; 300,000 tested, 1.2% active; AID 743398, 2014; in the data active = activation above about 30%, passing the limit was not always enough; inconclusive = no clear call, values can overlap the other calls;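 also: 0% = neutral control wells and 100% = positive control wells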
MITF act – activators of MITF-driven TRPM1 promoter reporter, primary screen, cell-based, SK-MEL-5, luciferase, single point | SK-MEL-5 TRPM1-promoter luciferase, 24 h; % of positive control, neutral wells = 0 | activation, % at 12.5 µM | 300,000 tested, 0.75% active | AID 588334, 2011;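 active = mean activation of at least 80% with every replicate also reaching 80%; inconclusive = mean reaches 80% but some replicate falls short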;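 also: 0% = neutral control wells and 100% = parthenolide positive control wells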
Active calls of the source: *; ? = inconclusive; . = not tested or not shown; ! = not confirmed by another sample. A selection: hits, their analogues and other compounds. The true share with any hit is near 3%.

SMILES | esBAF inh | C2C12 statin | Wnt bcat act | MITF act
COCCNc1nc2cc(-c3cccc(C(F)(F)F)c3)sc2c(=O)n1C | -11.0 | -2.4 | -0.8 | .
Cc1ccc(O)c(N=Cc2ccc(C)s2)c1 | 58.6* | -4.3 | . | 0.4
Cn1c(O)c(C2=c3ccccc3=NC2=O)sc1=Nc1ccc(Cl)cc1 | 34.1 | 97.4* | -4.7 | 58.1
COC(=O)c1ccc(NC(=O)C2C3C=CC(O3)C2C(=O)O)cc1 (stereo unspecified) | 56.8* | 90.5* | . | 9.3
O=C(c1cc(-c2ccc3c(c2)OCO3)on1)N1CCCCC1 | -65.8 | -1.4 | 28.6 | 10.7
C[C@H](CO)N1C[C@H](C)[C@@H](CN(C)C(=O)Nc2ccc3c(c2)OCO3)OCCCC[C@H](C)Oc2ccc(NS(=O)(=O)c3ccc(Cl)cc3)cc2C1=O | 11.6 | . | . | .
N#Cc1ccc(C(=O)NCC(c2ccco2)N2CCCCC2)cc1 (stereo unspecified) | 5.2 | 124.0* | -2.7 | 4.9
O=C(O)CC(NC(=O)OCc1ccccc1)c1ccccc1 (stereo unspecified) | -3.2 | 93.3* | . | 1.2
O=C(CC(F)(F)F)N1C[C@@H]2[C@H](c3ccccc31)[C@@H](CO)N2CC1CCCCC1 | 1.1 | 3.1 | . | .
CC(C)NC(=O)Nc1ccc2c(c1)C(=O)N([C@@H](C)CO)C[C@@H](C)[C@@H](CN(C)C)O2 | 2.0 | 4.0 | . | .
CC(=O)n1nc(-c2ccco2)nc1SCc1ccccc1 | 55.1* | 12.7 | . | 63.6
O=C(Nc1ccc(F)c(Cl)c1)c1csc([C@@H]2O[C@H](CO)[C@H](O)[C@H](O)[C@H]2O)n1 | -4.7 | 5.7 | 0.7 | .
O=C(/C=C/c1cc2ccccc2o1)c1ccccc1O | . | . | 38.7* | ?
Cc1ccc(OCc2cc(C(=O)NCCc3cccnc3)no2)cc1C | 57.9* | 9.9 | 26.3 | 54.9
CCc1c(C)nc(SCC(=O)c2cccs2)c(C#N)c1C | 54.0* | -9.2 | . | 39.5
Cc1noc(C)c1NC(=O)Nc1ccc2c(c1)C(=O)N([C@@H](C)CO)C[C@@H](C)[C@@H](CN(C)Cc1ccc(C(=O)O)cc1)O2 | 2.9 | -34.1 | . | .
O=S(=O)(c1ccccc1C(F)(F)F)N1CCN(S(=O)(=O)c2ccccc2C(F)(F)F)CC1 | -5.0 | 112.6* | . | -16.4
CCOc1ccc(C(=S)N2CCCC2)cc1OC | . | . | -2.3 | -0.7
COc1ccc(CC(=O)NCC2CCCN(Cc3ccc(OC(F)(F)F)cc3)C2)cc1 (stereo unspecified) | -0.3 | 2.7 | 0.2 | .
Cc1ccc(Nc2nc(CSc3n[nH]c(N)n3)cs2)cc1 | -50.0 | -39.1 | 42.7* | 93.1*
C[C@@H]1CN([C@@H](C)CO)C(=O)c2ccccc2-c2ccccc2CO[C@H]1CN(C)S(=O)(=O)c1ccsc1 | -4.3 | . | . | .
O=C(COc1cc(F)ccc1[N+](=O)[O-])Nc1ccc2c(c1)OCO2 | 57.3* | -4.3 | 22.4 | 64.5
CC(C)OCC(O)CN (stereo unspecified) | 7.1 | 96.7* | -6.5 | 0.3
Cc1ccc2c(CN(C)Cc3cccc(F)c3)cc(=O)oc2c1C | 49.7* | -6.0 | 5.9 | 34.8
O=C(CC1CCCC1)Nc1ccc2c(c1)CCC2 | 84.4* | -12.2 | 3.8 | 42.9
SMILES | esBAF inh | C2C12 statin | Wnt bcat act | MITF act
O=C(Cc1ccccc1)Nc1nc(-c2cccs2)cs1 | 65.4* | . | -0.2 | ?
CC1CCN(c2ncnc3c2cnn3Cc2ccc(Cl)cc2)CC1 | 5.0 | 171.7* | -4.3 | -5.3
O=C(Nc1cccc(-c2ccc(N3CCOCC3)nn2)c1)c1ccccc1Cl | 54.1* | -3.8 | -3.2 | 106.7*
CC(=O)Nc1ccc(NC(=O)c2ccccc2F)cc1 | 16.4 | . | 19.7 | .
C[C@H](CO)N1C[C@H](C)[C@@H](CN(C)C)OCCCC[C@H](C)Oc2ccc(NC(=O)NC3CCCCC3)cc2C1=O | -0.1 | -5.4 | . | .
O=C(Nc1cccc(Cl)c1Cl)c1csc([C@@H]2O[C@H](CO)[C@@H](O)[C@H]2O)n1 | 50.1* | -12.8 | 19.0 | .
O=C(Nc1ccc(-c2nc3cccnc3s2)cc1)c1ccco1 | -7.0 | -39.5 | 19.6 | .
CC(=O)Nc1ccc(C(=O)N/N=C/c2ccc(F)cc2)cc1 | . | . | -1.3 | 1.1
O=C(N[C@@H]1C=C[C@H](CC(=O)N2CCCCC2)O[C@@H]1CO)c1cccc(F)c1 | -6.6 | -2.6 | . | .
O=C(CCn1c(=O)[nH]c2ccsc2c1=O)NCCc1ccc(Cl)cc1 | 5.2 | 1.2 | -4.8 | -1.1
C[C@H]1CN([C@@H](C)CO)S(=O)(=O)c2ccc(C3=CCCC3)cc2O[C@H]1CN(C)C(=O)C1CC1 | . | 42.6 | . | .
COc1ccc(NC(=O)C2CCCN(c3ncccn3)C2)cc1 (stereo unspecified) | 32.9 | 15.9 | 9.4 | 51.7
O=Cc1ccccc1OCc1ccc2c(c1)OCO2 | 70.0* | 15.7 | 9.7 | .
CC(=O)c1cnc2c(-c3ccccc3)cnn2c1C | ? | 4.2 | . | 27.5
C[C@H]1CN([C@@H](C)CO)C(=O)c2cc(C#CC3CC3)cnc2O[C@H]1CN(C)C(=O)c1ccccc1 | -6.2 | 4.8 | . | .
COc1ccc(C2C(CC(=O)O)=C(Nc3ccccc3)C(=O)N2c2ccccc2)cc1 (stereo unspecified) | 54.2* | 5.7 | 43.4* | 49.1
Cc1cc(C)nc(N/N=C/c2ccccc2OCc2ccccc2)n1 | 5.4 | 1.2 | 6.3 | 8.6
[O-][N+](=Cc1ccccc1)c1ccc(Cl)cc1 | . | . | 37.6* | 71.2
CC(=O)c1ccc(NC(=O)CN2C(=O)/C(=C/C=C/c3ccccc3)SC2=S)cc1 | . | . | 1.1 | 6.0
C[C@@H]1CN([C@H](C)CO)C(=O)c2cccc(NC(=O)C3CCOCC3)c2O[C@H]1CN(C)Cc1ccc(-c2ccccc2)cc1 | 9.2 | -5.5 | . | .
O=C(C[C@@H]1CC[C@@H]2[C@H](COC[C@H](O)CN2Cc2nccs2)O1)NCc1ccccc1F | 4.7 | -11.1 | . | .
COc1cc(C)c(C(C)C)cc1S(=O)(=O)NCCCn1ccnc1 | 5.4 | 114.2* | -0.9 | 0.3
CCc1ccc(-c2csc(NC(=O)Oc3ccccc3)n2)cc1 | . | . | 25.1 | 32.5
Cc1csc(SCC(=O)Nc2nc3ccccc3s2)n1 | 46.6* | . | -1.6 | .
COc1ccc2nc(NC(=O)c3cc(C)oc3C)sc2c1 | 32.2 | -18.4 | . | 96.1*
SMILES | esBAF inh | C2C12 statin | Wnt bcat act | MITF act
CCCN(C)C[C@H]1OCCCC[C@@H](C)Oc2ccc(NS(=O)(=O)c3cn(C)cn3)cc2C(=O)N([C@H](C)CO)C[C@@H]1C | 1.5 | 6.8 | . | .
COC(=O)c1sc2nc3c(cc2c1N)CCCC3 | . | . | 57.7* | -6.6
Cc1cc2nn(-c3ccccc3)nc2cc1NC(=O)c1cccs1 | . | . | 30.9* | 48.5
Cc1ccc(CCNC(=O)c2sc3nc4n(c(=O)c3c2C)CCC4)cc1 | 10.0 | -4.9 | 1.5 | -2.6
CCOC(=O)c1sc(NCC2CCCO2)nc1C (stereo unspecified) | 29.9 | 113.2* | 1.6 | 21.8
COc1ccc(CNC(=O)C[C@H]2C[C@H]3c4cc(NC(=O)C5CCC5)ccc4O[C@H]3[C@H](CO)O2)cc1 | 8.0 | 3.5 | . | .
COc1cccc(-c2ccc([C@H]3[C@@H](CO)N4CCCCN(C(=O)c5ccc(F)cc5)C[C@H]34)cc2)c1 | 0.5 | 40.9 | . | .
